Source: PubChem BioAssay (National Center for Advancing Translational Sciences (NCATS))
Pf Dd2 inh – Plasmodium falciparum Dd2 growth inhibition; P. falciparum Dd2 growth, SYBR Green, 72 h; 120,000 compounds, 4.3% hits; Potency, µM (top dose mostly 28.9 µM), most hits filed as inhibitors; active = well fitted inhibition curve with a large enough effect; note: nearly all actives have a fitted effect of over 65% in size
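Readout: SYBR Green fluorescence, 485 nm excitation, 535 nm emission, after ~16 h lysis at 37C. Before that, Dd2-infected red cells (2.5% hematocrit) grew 72 h with compound, 29 uM top final concentration.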
Each line names hits and unclear results; the compound was inactive in the other large screens. Only a selection was taken, and hits are over-represented in it overall.

CCOC(=O)c1cnc2c(C)cccc2c1Nc1ccc(OC(C)C)cc1	none
COc1cccc(CNC(=O)c2ccc(CSc3nc4ccncc4n3Cc3cccc(C)c3)cc2)c1	Pf Dd2 inh 3.16µM
CCC(C)NC(=O)c1ccc2c(c1)sc1nc(-c3ccc(OC)cc3)cn12 (centres undefined)	none
CN(CC(=O)NCC1CCN(c2cnn(C)c(=O)c2)C1)C1CCNCC1 (centres undefined)	none
Cc1ccsc1C(=O)N[C@@H]1CN(c2ncccn2)C[C@H]1CN(C)C	none
COCCOC1CCOC2(CCN(C(=O)C3(c4ccccc4)CC3)CC2)C1 (centres undefined)	none
Cc1ccc(C)c(NC(=O)CCc2nc(-c3ccc(C(C)(C)C)cc3)no2)c1	none
CCOC(=O)c1c(NC(=O)c2ccc(S(=O)(=O)N3CCC(C)CC3)cc2)sc2c1CCN(C)C2	Pf Dd2 inh 8.9µM
COC(=O)c1ccccc1NC(=O)Cn1c(=O)nc(-c2ccccc2)c2cc(Cl)ccc21	none
CN1C(=O)C2(CCN(C(=O)CCC3CCCC3)CC2)c2ccccc21	Pf Dd2 inh 5.6µM
COc1ccccc1C(=O)N1CCC(N2Cc3cnc(C)n3C2=O)CC1	none
O=C1Nc2ccccc2CC12CCN(Cc1cccc3ccccc13)CC2	none
Cc1ccccc1Nc1c(-c2cccnc2)nc2cccc(C)n12	none
COc1cccc(NC(=O)N(CCC(C)C)C2CCN(C(C)C)CC2)c1	none
FC(F)(F)CN1C2CCC1CN(c1nccc(C(F)(F)F)n1)C2	none
CN(C)c1ccc(CN2CC(Oc3ccc(F)c(F)c3)C2)cc1	none
COc1ccc(-c2cn3cccnc3n2)cc1NC(=O)Nc1cc(C)ccc1C	Pf Dd2 inh 11.2µM
COc1ccccc1C(=O)N1CCC(OC2CCN(S(C)(=O)=O)CC2)CC1	none
CS(=O)(=O)N1CCn2cc(C(=O)Nc3ccc(Cl)cc3Cl)nc2C1	none
COc1cccc(Cn2cc(C(=O)c3ccc(Cl)cc3)c(=O)c3ccccc32)c1	Pf Dd2 inh 14.1µM
Cc1ccccc1NC(=O)CN1C(=O)C(c2ccccc2)=NC12CCCCC2	none
Cc1ccc(Sc2ccc(N3CCCC(C(=O)Nc4ccc(F)cc4F)C3)nn2)cc1 (centres undefined)	none
O=C1CCCCC(C(=O)NCCN2CCOCC2)N1 (centres undefined)	none
O=C(COc1ccccc1)N(Cc1cccnc1)c1nc2ccc(Cl)cc2s1	none
O=C1[C@H]2CN(Cc3ccc(Br)cc3)C[C@H]2C(=O)N1Cc1ccc2c(c1)OCO2	none
Cc1noc(C)c1-c1cc2cc(C(C)C)oc2c(NC2CCN(C)CC2)n1	Pf Dd2 inh 10µM
COC(=O)N(C)C1CCCc2ccccc21 (centres undefined)	none
c1ccc2c(c1)OCC(CCNc1ncncn1)O2 (centres undefined)	none
O=C(NC(=O)c1cccc(F)c1)Nc1ccc(-c2cc(C(F)(F)F)nn2-c2ccccc2)cc1	none
O=C(NCc1cccnc1)[C@@H]1C[C@@H](O)CN1C1CCN(C(=O)Cc2cccc(F)c2)CC1	none
CCN(C(=O)CSc1nnc(-c2ccc(Cl)cc2)o1)c1ccccc1	none
CCC(=O)N1CCc2cc(Br)cc(S(=O)(=O)N3CCCC(C(=O)Nc4cc(C)ccc4OC)C3)c21 (centres undefined)	none
CC(C)(C)OC(=O)N1CCC(c2c(C(=O)NC3CCN(Cc4ccccc4)CC3)cnn2-c2cccc(F)c2)CC1	none
Brc1ccc(CN2CCC(c3nc4ncccc4[nH]3)C2)cc1 (centres undefined)	none
O=C(CCCc1nc(-c2ccccc2)no1)Nc1cc(C(F)(F)F)cc(C(F)(F)F)c1	none
CCOC(=O)c1ccc(OCC2c3cc(OC)c(OC)cc3CCN2C(=O)Cc2ccc(F)cc2)cc1 (centres undefined)	Pf Dd2 inh 10µM
COCC(=O)N[C@H]1C[C@@H](Cc2cc(-c3ccc(OC)cc3)on2)C1(C)C	Pf Dd2 inh 2µM
COc1ccccc1CCC(=O)Nc1cccn2nc(C(C)C)nc12	Pf Dd2 inh 10µM
COc1ccc(-c2nnc([C@H]3CCN(C(=O)c4ccc(OC)c(OC)c4)C3)o2)cc1	none
CN1CC(=O)N(c2ccc(Cl)cc2)Cc2c(NCc3cccs3)ncnc21	none
COC[C@@H]1CN(c2ncccn2)C[C@H]1C(=O)N1CCOCC1	none
COc1ccc(-c2cc3ccc(O)c(CN4CCCC4)c3oc2=O)cc1OC	Pf Dd2 inh 4µM
CCCN1CCC2(Cc3ccccc3CN(C(=O)CCCC(=O)O)C2)C1 (centres undefined)	none
CCOc1ccc(CNC(=O)CCc2cn(CC)c3ccccc23)cc1	none
COc1ccc(C(=O)c2cn(Cc3cccc(C)c3)c3cc4c(cc3c2=O)OCCO4)cc1OC	Pf Dd2 inh 7.9µM
O=C1CCCN1Cc1nc(-c2ccc(F)cc2)no1	none
O=S(=O)(c1ccc2nc(Nc3ccc(F)cc3)ccc2c1)N1CCCC1	none
Cc1ccc(C(=O)N2CCC(n3cc(-c4nc(C)no4)nn3)CC2)cc1	none
COc1ccc(-c2cn3c(n2)sc2cc(C(=O)NCCCN4CCCCC4)ccc23)cc1	Pf Dd2 inh 1.1µM
O=C(NCCc1ccccc1)[C@H]1CN(Cc2ccccc2)C[C@H]1C(=O)O	none
CSc1ccc(-c2cccc(CN)c2)cc1	Pf Dd2 inh 10µM
COc1ccc(CC(=O)N2C[C@@H](CO)[C@H](c3nc(C)no3)C2)cc1	none
Cc1ccc(C(=O)NC2CCN(C(=O)N3CC4CC(C3)[C@H]3CCCC(=O)N3C4)CC2)cc1 (some centres undefined)	none
Cc1ccc(NC(=O)N2CCc3c([nH]c4ccccc34)C2c2ccccc2F)c(Cl)c1 (centres undefined)	Pf Dd2 inh 10µM
CSc1ncccc1C(=O)N[C@@H]1CCOC[C@H]1Oc1ccc(C#N)cc1	none
Fc1ccccc1-c1nnc([C@H]2CCN(Cc3ccccc3)C2)o1	none
CC1CCC2(CC1)NC(=O)N(CC(=O)N1CCCCCC1)C2=O (centres undefined)	none
CC(c1n[nH]c(=O)n1CCC(=O)O)n1cccn1 (centres undefined)	none
CN(C)C[C@@H]1CN(Cc2ccccc2)C[C@H]1NC(=O)c1ccncc1	none
O=C1CCN(S(=O)(=O)c2ccccc2)CCCN(C(=O)c2cc3ccccc3[nH]2)CCN1	none
CCCN(CCC)CCCNC(=O)C1CCCN(S(=O)(=O)c2cccc3nsnc23)C1 (centres undefined)	none
Cc1nc(-n2nc(C)c(Cc3ccc4c(c3)OCO4)c2C)sc1C(=O)Nc1ccc(Cl)cc1	none
Cc1ccc(NC(=O)c2nc(S(C)(=O)=O)ncc2N(Cc2ccco2)Cc2cccs2)c(C)c1	none
Cc1cn2nc(C(=O)NCc3cccc(C(F)(F)F)c3)cc2c(N2CCSCC2)n1	none
O=C(Nc1nc2ccc(F)cc2s1)c1nc(S(=O)(=O)Cc2ccccc2F)ncc1Cl	none
CN1CCC(N2CC[C@H](c3nc4ccccc4[nH]3)C2)CC1	none
O[C@@H]1[C@@H](Cn2cc(C3CC3)nn2)C[C@@H](NCc2nccs2)[C@@H]1O	none
O=C(c1nccc2ccccc12)N1CCC2(CC1)CC(O)CCO2 (centres undefined)	none
COc1ccccc1C(=O)N1CCC(n2c(=O)[nH]c3ccccc32)CC1	none
